# Laboratory results reported in the antibiotic and cytotoxicity screens of Wong et al. (2023).
# Among all 39,000 compounds or so, about 1,500 (3.8%) were called active. What follows is part of a selection rich in actives, with near analogues and random picks from the rest.
# Test system: HSkMC (human skeletal muscle cells)
# Test: cytotoxicity call (relative viability < 0.9)
# Conditions: 10 µM
row,SMILES,cytotoxicity call
1,COc1ccc(CN(C)C[C@H]2OCCCC[C@H](C)Oc3ccc(NC(=O)Nc4cccc5ccccc45)cc3C(=O)N([C@H](C)CO)C[C@@H]2C)cc1,inactive
2,Cc1noc(C)c1NC(=O)Nc1ccc2c(c1)C(=O)N([C@@H](C)CO)C[C@H](C)[C@@H](CN(C)C(=O)Nc1ccc3c(c1)OCO3)OCCCC[C@H](C)O2,inactive
3,CC1(COc2ccc3c(c2)ncn3-c2ccc3cccc(N4CCC(N)CC4)c3n2)COC1,active
4,CCC(=O)N[C@@H]1CC[C@H](CC(=O)OC)O[C@@H]1CO,inactive
5,C[C@@H]1CN([C@@H](C)CO)C(=O)c2cc(NC(=O)CCC(F)(F)F)ccc2O[C@@H](C)CCCCO[C@H]1CN(C)C(=O)C1CCCCC1,inactive
6,C[C@H]1CN([C@@H](C)CO)C(=O)Cc2cc(NC(=O)Nc3ccc(C(F)(F)F)cc3)ccc2O[C@@H]1CN(C)Cc1ccc2c(c1)OCO2,inactive
7,C[C@@H]1CN([C@H](C)CO)C(=O)c2cc(NS(=O)(=O)c3ccc(F)cc3)ccc2O[C@H]1CN(C)Cc1ccc(Oc2ccccc2)cc1,inactive
8,Cc1ccc(S(=O)(=O)N(C)C[C@@H]2Oc3ccc(NC(=O)Nc4ccc(C(F)(F)F)cc4)cc3CC(=O)N([C@H](C)CO)C[C@H]2C)cc1,inactive
9,C[C@H]1CN([C@@H](C)CO)C(=O)c2ccccc2-c2ccccc2CO[C@@H]1CN(C)C(=O)Nc1cccc(F)c1,inactive
10,C[C@@H]1CN([C@@H](C)CO)C(=O)c2cc(NC(=O)Nc3ccc4c(c3)OCO4)ccc2O[C@@H](C)CCCCO[C@H]1CN(C)Cc1ccc(Cl)c(Cl)c1,inactive
11,CC1OC(OC2C(O)CC(OC3C(O)CC(OC4CCC5(C)C(CCC6C5CC(O)C5(C)C(C7=CC(=O)OC7)CCC65O)C4)OC3C)OC2C)CC(O)C1O (stereo unspecified),active
12,CC(C)NC(=O)N[C@H]1C=C[C@@H](CC(=O)NCCN2CCCC2)O[C@H]1CO,inactive
13,CON=C1CC2(CC3CC(CC=C(C)CC(C)C=CC=C4COC5C(O)C(C)=CC(C(=O)O3)C45O)O2)OC(C(C)=CC(C)C)C1C (stereo unspecified),active
14,C[C@@H]1CCCCO[C@H](CN(C)S(=O)(=O)c2cn(C)cn2)[C@H](C)CN([C@@H](C)CO)C(=O)c2cc(NC(=O)Nc3ccc(C(F)(F)F)cc3)ccc2O1,inactive
15,CCCN1C[C@H](C)[C@@H](O)[C@](C)(O)[C@@H](CC)OC(=O)[C@H](C)[C@@H](O[C@H]2C[C@@](C)(OC)[C@@H](O)[C@H](C)O2)[C@H](C)[C@@H](O[C@@H]2O[C@H](C)C[C@H](N(C)C)[C@H]2O)[C@](C)(O)C[C@H]1C,inactive
16,CC=C(C)C(=O)O[C@H]1[C@H](OC(C)=O)[C@]2(CO)[C@H](O)C[C@]3(C)C(=CC[C@@H]4[C@@]5(C)CC[C@H](O[C@@H]6O[C@H](C(=O)O)[C@@H](O[C@@H]7O[C@H](CO)[C@@H](O)[C@H](O)[C@H]7O)[C@H](O)[C@H]6O[C@@H]6O[C@H](CO)[C@@H](O)[C@H](O)[C@H]6O)[C@](C)(CO)[C@@H]5CC[C@]43C)[C@@H]2CC1(C)C,active
17,C[C@H]1CCCCO[C@H](CN(C)C(=O)C2CCCCC2)[C@@H](C)CN([C@@H](C)CO)C(=O)c2cc(NC(=O)Nc3ccc(C(F)(F)F)cc3)ccc2O1,active
18,CN1CCN(C(=O)[C@H]2C[C@H]3CN(c4ncc(F)cn4)C[C@@H]3N2C)CC1,inactive
19,CC1CCC2(C(=O)O)CCC3(C)C(=CCC4C5(C)CCC(O)C(C)(C)C5CCC43C)C2C1C (stereo unspecified),active
20,CC(C)(C)S(=O)N1Cc2cc(C(=O)N[C@@H]3CCN(Cc4ccccc4)C3)nc(-c3cccc(C#CCC4CCCC4)c3)c2[C@@H]1CCO (stereo partly specified),inactive
21,C[C@@H]1CN([C@H](C)CO)C(=O)Cc2cc(NC(=O)Nc3cccc4ccccc34)ccc2O[C@@H]1CN(C)S(=O)(=O)c1cccs1,inactive
22,C[C@@H]1CCCCO[C@H](CN(C)C(=O)c2ccncc2)[C@H](C)CN([C@@H](C)CO)C(=O)c2cc(NC(=O)C3CCCCC3)ccc2O1,inactive
23,CC1(C)CN(C(=O)Cn2nccn2)C[C@]1(C)O,inactive

row,SMILES,cytotoxicity call
1,C[C@@H]1CCCCO[C@@H](CN(C)Cc2ccc(Cl)c(Cl)c2)[C@@H](C)CN([C@@H](C)CO)C(=O)c2cc(NS(=O)(=O)c3ccc(Cl)cc3)ccc2O1,active
2,COc1ccc(S(=O)(=O)Nc2ccc3c(c2)CC(=O)N([C@@H](C)CO)C[C@@H](C)[C@@H](CN(C)Cc2ccc(-c4ccccc4)cc2)O3)cc1,inactive
3,COc1ccc(NC(=O)N(C)C[C@@H]2OCCCC[C@H](C)Oc3ccc(NC(=O)CCC(F)(F)F)cc3C(=O)N([C@@H](C)CO)C[C@@H]2C)cc1,inactive
4,C[C@H](CO)N1C[C@H](C)[C@H](CN(C)CC2CCCCC2)Oc2c(NC(=O)Nc3ccc(F)cc3)cccc2C1=O,inactive
5,CC1(C(=O)O)CCC2(C)CCC3(C)C(=CC(=O)C4C5(C)CCC(O)C(C)(C)C5CCC43C)C2C1 (stereo unspecified),inactive
6,C[C@H]1CN([C@@H](C)CO)C(=O)Cc2cc(NC(=O)c3ccncc3)ccc2O[C@@H]1CN(C)S(=O)(=O)c1cn(C)cn1,inactive
7,COc1ccc(C#Cc2cnc3c(c2)C(=O)N([C@H](C)CO)C[C@@H](C)[C@@H](CN(C)C(=O)CC2CC2)O3)cc1,inactive
8,C[C@H](CO)N1C[C@H](C)[C@@H](CN(C)Cc2ccc(Cl)c(Cl)c2)Oc2ccc(NC(=O)Nc3ccccc3)cc2C1=O,inactive
9,O=C(CN1CCOCC1)N[C@H]1CC[C@H](CCNC(=O)C2CCCCC2)O[C@H]1CO,inactive
10,COc1ccc(NC(=O)Nc2ccc3c(c2)CC(=O)N([C@@H](C)CO)C[C@@H](C)[C@H](CN(C)Cc2ccc(C(F)(F)F)cc2)O3)cc1,inactive
11,CCC(C)C1OC2(C=CC1C)CC1CC(CC=C(C)C(OC3CC(OC)C(OC4CC(OC)C(NC(C)=O)C(C)O4)C(C)O3)C(C)C=CC=C3COC4C(O)C(C)=CC(C(=O)O1)C34O)O2 (stereo unspecified),inactive
12,C[C@@H]1CC[C@@]2(OC1)O[C@H]1C[C@H]3[C@H]4C[C@@H](O)[C@H]5C[C@@H](O[C@@H]6O[C@H](CO)[C@H](O[C@@H]7O[C@H](CO)[C@@H](O)[C@H](O[C@@H]8OC[C@@H](O)[C@H](O)[C@H]8O)[C@H]7O[C@@H]7O[C@H](CO)[C@@H](O)[C@H](O)[C@H]7O)[C@H](O)[C@H]6O)CC[C@]5(C)[C@@H]4CC[C@]3(C)[C@H]1[C@@H]2C,active
13,C[C@H]1CN([C@@H](C)CO)C(=O)c2cc(NC(=O)Nc3ccc(F)cc3)ccc2O[C@H]1CN(C)Cc1ccc(C(F)(F)F)cc1,inactive
14,O=S(=O)(NCC[C@@H]1CC[C@@H](NS(=O)(=O)c2ccccc2Cl)[C@@H](CO)O1)c1ccc(F)cc1,inactive
15,CC1CCC2(OC1)OC1CC3C4CCC5CC(O)CCC5(C)C4CCC3(C)C1C2C (stereo unspecified),inactive
16,C/C=C(/C)C(=O)O[C@@H]1[C@H](OC(C)=O)[C@]2(CO)[C@H](O)C[C@]3(C)C(=CC[C@H]4[C@@]5(C)CC[C@H](O[C@@H]6O[C@H](C(=O)O)[C@@H](O[C@@H]7O[C@H](CO)[C@@H](O)[C@H](O)[C@H]7O)[C@H](O)[C@H]6O[C@@H]6O[C@H](CO)[C@@H](O)[C@H](O)[C@H]6O)[C@](C)(CO)[C@@H]5CC[C@]43C)[C@@H]2CC1(C)C,inactive
17,CCS(=O)(=O)NCC[C@@H]1CC[C@@H](NC(=O)C2CCOCC2)[C@H](CO)O1,inactive
18,Nc1ccc2oc3c(c2c1)CCCC3,inactive
19,C[C@@H]1CCCCO[C@H](CN(C)S(=O)(=O)c2cn(C)cn2)[C@@H](C)CN([C@@H](C)CO)C(=O)c2cc(NC(=O)Nc3ccc(C(F)(F)F)cc3)ccc2O1,inactive
20,O=C(C[C@H]1CC[C@@H]2[C@H](COC[C@H](O)CN2S(=O)(=O)c2ccc(Cl)cc2)O1)NCCN1CCCC1,inactive
21,C/C=C/c1cccc(-c2nc(C(=O)NCc3ccc(OC)cc3)cc3c2[C@@H](CCO)N([S@@](=O)C(C)(C)C)C3)c1,inactive
22,Cc1ccc(S(=O)(=O)Nc2ccc3c(c2)CC(=O)N([C@@H](C)CO)C[C@H](C)[C@@H](CN(C)Cc2ccc(C(F)(F)F)cc2)O3)cc1,active
23,C[C@@H]1CN([C@@H](C)CO)C(=O)c2cc(NS(=O)(=O)c3ccc(Cl)cc3)ccc2O[C@H]1CN(C)Cc1ccc(-c2ccccc2)cc1,active
